Laboratory results taken from PubChem BioAssay (NCI).
Compounds without any hit were thinned out: in the full panel of roughly 83,000, 20% have a hit.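 Plates (96-well) were seeded with cells, treated with compound at one concentration, and incubated for 48 hours before percent growth was determined.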 Active and inactive are the calls of the source. Rule for the calls: active = growth percent below 10; inactive = the rest.

Columns and labels:
Test in all cases: NCI-60 one-dose screen, 48 h (100 = growth as untreated, 0 = no growth, -100 = all killed)
Conditions in all cases: 10 µM unless noted
HCT-15 colon = system: HCT-15 colon
HT29 colon = system: HT29 colon
SNB-75 CNS = system: SNB-75 CNS
SNB-19 CNS = system: SNB-19 CNS
U251 CNS = system: U251 CNS
PC-3 prostate = system: PC-3 prostate
SK-MEL-5 melanoma = system: SK-MEL-5 melanoma
UACC-62 melanoma = system: UACC-62 melanoma
LOX IMVI melanoma = system: LOX IMVI melanoma
SK-MEL-28 melanoma = system: SK-MEL-28 melanoma

Measured: growth

COc1c(B(O)O)cccc1-c1nc2c(F)cc3[nH]ncc3c2c2c1CCCC2
inactive: U251 CNS 13.6% | PC-3 prostate 13.8%
active: HCT-15 colon 0.465% | HT29 colon 6.27% | SNB-75 CNS -87.8% | SNB-19 CNS 6.94% | SK-MEL-5 melanoma -26.3% | UACC-62 melanoma 2.47% | LOX IMVI melanoma -35.2% | SK-MEL-28 melanoma 2.91%

C=C(C)[C@@H]1CC[C@]2(C(=O)N3CCOCC3)CC[C@]3(C)[C@H](CC[C@@H]4[C@@]5(C)C/C(=C/c6ccncc6)C(=O)C(C)(C)[C@@H]5CC[C@]43C)[C@@H]12
inactive: HCT-15 colon 42.6% | HT29 colon 33.8% | SNB-75 CNS 78.5% | SNB-19 CNS 76.9% | U251 CNS 55.7% | PC-3 prostate 25.2% | SK-MEL-5 melanoma 60.6% | UACC-62 melanoma 43.1% | LOX IMVI melanoma 60% | SK-MEL-28 melanoma 74%

CN1C(=O)/C(=C\c2c(Cl)cccc2Cl)c2ccccc21
inactive: HCT-15 colon 67% | HT29 colon 84.5% | SNB-75 CNS 61.3% | SNB-19 CNS 80% | U251 CNS 88.4% | PC-3 prostate 95% | SK-MEL-5 melanoma 86.5% | UACC-62 melanoma 71.2% | LOX IMVI melanoma 82.5% | SK-MEL-28 melanoma 94.4%

CCC(=O)Oc1ccc(-c2ccccc2)cc1Br
inactive: HCT-15 colon 105% | HT29 colon 101% | SNB-75 CNS 95.1% | SNB-19 CNS 112% | U251 CNS 103% | PC-3 prostate 95.4% | SK-MEL-5 melanoma 98.3% | UACC-62 melanoma 109% | LOX IMVI melanoma 107% | SK-MEL-28 melanoma 110%

O=c1[nH]c(-c2ccccc2)nc2sc3cc(O)ccc3c12
inactive: HCT-15 colon 69.4% | HT29 colon 106% | SNB-75 CNS 83.2% | SNB-19 CNS 99.8% | U251 CNS 84.1% | PC-3 prostate 77.3% | SK-MEL-5 melanoma 86.3% | UACC-62 melanoma 73.6% | LOX IMVI melanoma 82.7% | SK-MEL-28 melanoma 93.9%

COc1ccc(-c2nc3cc(C(=O)NCc4ccccc4)ccc3n2C2CCCCC2)cc1
inactive: HCT-15 colon 10% | HT29 colon 28.1% | SNB-75 CNS 64.3% | SNB-19 CNS 98.2% | U251 CNS 68.2% | PC-3 prostate 85.3% | SK-MEL-5 melanoma 38.6% | UACC-62 melanoma 91% | LOX IMVI melanoma 53.9% | SK-MEL-28 melanoma 92.7%

c1cnc2c(-c3nc4ccc5[nH]ncc5c4c4c3CCCC4)c[nH]c2c1
inactive: HCT-15 colon 43.9% | HT29 colon 14.9% | SNB-75 CNS 57.8% | SNB-19 CNS 29.8% | U251 CNS 29.8% | PC-3 prostate 27.5% | SK-MEL-5 melanoma 56.4% | UACC-62 melanoma 45.8% | LOX IMVI melanoma 19.6% | SK-MEL-28 melanoma 88.8%

O=C(Cn1cc(CSc2nc3ccccc3o2)nn1)Nc1ccc(F)cc1F
inactive: HCT-15 colon 107% | HT29 colon 128% | SNB-75 CNS 103% | SNB-19 CNS 101% | U251 CNS 120% | PC-3 prostate 101% | SK-MEL-5 melanoma 98.4% | UACC-62 melanoma 111% | LOX IMVI melanoma 108% | SK-MEL-28 melanoma 114%

O=C(c1nn(-c2ccccc2)c2c1CC(NCc1ccc(F)cc1)CC2)N1CCCCC1 (stereo not given)
inactive: HCT-15 colon 99.5% | HT29 colon 101% | SNB-75 CNS 84.5% | SNB-19 CNS 101% | U251 CNS 95.7% | PC-3 prostate 93.5% | SK-MEL-5 melanoma 96% | UACC-62 melanoma 110% | LOX IMVI melanoma 99.1% | SK-MEL-28 melanoma 117%

CN1CCc2nc3sc(C(N)=O)c(N)c3c(-c3cccs3)c2C1
active: SK-MEL-5 melanoma -58.7% | LOX IMVI melanoma 7.95% | SK-MEL-28 melanoma 5.5%
inactive: HCT-15 colon 33% | HT29 colon 42.6% | SNB-75 CNS 25.2% | SNB-19 CNS 37.9% | U251 CNS 27.4% | PC-3 prostate 32.5% | UACC-62 melanoma 19.5%

O=C1/C(=C/c2ccccc2O)CC/C1=C\c1ccccc1O
active: PC-3 prostate 8.94%
inactive: HCT-15 colon 35.1% | HT29 colon 99.6% | SNB-75 CNS 77.2% | SNB-19 CNS 31.3% | U251 CNS 69.1% | SK-MEL-5 melanoma 77.9% | UACC-62 melanoma 36.6% | LOX IMVI melanoma 45.9% | SK-MEL-28 melanoma 96.8%

O=C(Nc1nc2ccc(C(=O)N3CCN(/C=C/c4ccccc4)CC3)cc2s1)c1ccc(NCCc2ccccc2)c([N+](=O)[O-])c1
active: HT29 colon 5.52%
inactive: HCT-15 colon 22.4% | SNB-75 CNS 79% | SNB-19 CNS 70.2% | U251 CNS 42.3% | PC-3 prostate 45% | SK-MEL-5 melanoma 15% | UACC-62 melanoma 58.3% | LOX IMVI melanoma 47.4% | SK-MEL-28 melanoma 76%

CCN(CC)CCn1c2ccc(O)cc2c2sc3cc(O)ccc3c(=O)c21
active: LOX IMVI melanoma 8.55%
inactive: HCT-15 colon 29.1% | HT29 colon 27.1% | SNB-75 CNS 76.1% | SNB-19 CNS 23.4% | U251 CNS 28.8% | PC-3 prostate 31.5% | SK-MEL-5 melanoma 60.7% | UACC-62 melanoma 39.4% | SK-MEL-28 melanoma 54.5%

CC1=C2[C@@H](CC1)[C@]1(C)O[C@@](C(C)C)(C[C@H]1OC(=O)[C@H](C)O)[C@H]2OC(=O)/C=C/c1ccccc1
inactive: HCT-15 colon 83.6% | HT29 colon 82.8% | SNB-75 CNS 66.4% | SNB-19 CNS 85.1% | U251 CNS 79% | PC-3 prostate 58.3% | SK-MEL-5 melanoma 90.3% | UACC-62 melanoma 66% | LOX IMVI melanoma 84.6% | SK-MEL-28 melanoma 108%

COc1ccc(/C=C/C(=O)c2ccc(Nc3ccnc4cc(Cl)ccc34)cc2)cc1
inactive: HCT-15 colon 77.7% | HT29 colon 45% | SNB-75 CNS 102% | SNB-19 CNS 87.1% | U251 CNS 84.9% | PC-3 prostate 75% | SK-MEL-5 melanoma 67.8% | UACC-62 melanoma 92.3% | LOX IMVI melanoma 89.8% | SK-MEL-28 melanoma 118%

COc1cc2ncnc(Nc3ccc(S(=O)(=O)Nc4cc(C)on4)cc3)c2cc1OCCCN1CCN(c2ccc(F)cc2)CC1
inactive: HCT-15 colon 110% | HT29 colon 112% | SNB-75 CNS 85.4% | SNB-19 CNS 97.3% | U251 CNS 93.6% | PC-3 prostate 101% | SK-MEL-5 melanoma 103% | UACC-62 melanoma 91% | LOX IMVI melanoma 89.8% | SK-MEL-28 melanoma 107%

O=C(Nc1cccc(Cl)c1)Nc1cccc(Cn2c(=O)[nH]c3ccc(Oc4ncccn4)cc3c2=O)c1
inactive: HCT-15 colon 80.6% | HT29 colon 38.8% | SNB-75 CNS 57.8% | SNB-19 CNS 55.6% | U251 CNS 31.3% | PC-3 prostate 36.5% | SK-MEL-5 melanoma 25.5% | UACC-62 melanoma 49.3% | LOX IMVI melanoma 49.7% | SK-MEL-28 melanoma 59.1%

CCOC(=O)c1ccc2c(c1)nc(-c1ccccc1)n2C1CCCCC1
inactive: HCT-15 colon 78.2% | HT29 colon 67.4% | SNB-75 CNS 97% | SNB-19 CNS 105% | U251 CNS 88.8% | PC-3 prostate 74.1% | SK-MEL-5 melanoma 93.8% | UACC-62 melanoma 88% | LOX IMVI melanoma 99.2% | SK-MEL-28 melanoma 107%

Cn1ccc(=O)c(C(=O)Nc2nsc3ccc([N+](=O)[O-])cc23)c1
inactive: HCT-15 colon 54.9% | HT29 colon 68.2% | SNB-75 CNS 72.1% | SNB-19 CNS 91.3% | U251 CNS 63.1% | PC-3 prostate 56.8% | SK-MEL-5 melanoma 87.4% | UACC-62 melanoma 32.6% | LOX IMVI melanoma 51.3% | SK-MEL-28 melanoma 78.3%

Nc1n[nH]c2ccc([C@H]3[C@@H]4C5CCC(C5)[C@@H]4c4c(ccc5[nH]ncc45)N3S(=O)(=O)C3CC3)cc12 (stereo not given in full)
inactive: HCT-15 colon 12.3% | SNB-19 CNS 23.2% | U251 CNS 17.7% | PC-3 prostate 28.3% | UACC-62 melanoma 32.5% | SK-MEL-28 melanoma 52.7%
active: HT29 colon 9.97% | SNB-75 CNS -10.3% | SK-MEL-5 melanoma -22.4% | LOX IMVI melanoma 8.72%

O=C(c1ccccc1)c1ccc(C2CCCCC2)cc1
inactive: HCT-15 colon 91.5% | HT29 colon 91.5% | SNB-75 CNS 97.5% | SNB-19 CNS 86.7% | U251 CNS 88.9% | PC-3 prostate 103% | SK-MEL-5 melanoma 96.6% | UACC-62 melanoma 86.8% | LOX IMVI melanoma 94.6% | SK-MEL-28 melanoma 103%

O=c1c2cccc3c(N4CCCC4)ccc(c32)c2nc3ccccc3n12
inactive: HCT-15 colon 78.6% | HT29 colon 77.8% | SNB-75 CNS 73% | SNB-19 CNS 76% | U251 CNS 64.7% | PC-3 prostate 67.9% | SK-MEL-5 melanoma 64.5% | UACC-62 melanoma 62.6% | LOX IMVI melanoma 51.7% | SK-MEL-28 melanoma 90.9%

c1ccc(-c2oc(-c3ccccc3)c(CN3CCCCC3)c2CN2CCCCC2)cc1
active: SK-MEL-5 melanoma -87%
inactive: HCT-15 colon 19.4% | HT29 colon 10.9% | SNB-75 CNS 55.6% | SNB-19 CNS 44.5% | U251 CNS 25.2% | PC-3 prostate 19.6% | UACC-62 melanoma 37.6% | LOX IMVI melanoma 22.3% | SK-MEL-28 melanoma 10.1%

CCCNC(=O)Nc1ccc2cc3ccc(NC(=O)NCCC)cc3nc2c1
inactive: HCT-15 colon 94.5% | HT29 colon 98.5% | SNB-75 CNS 71.7% | SNB-19 CNS 68.1% | U251 CNS 61.2% | PC-3 prostate 81.5% | SK-MEL-5 melanoma 81.8% | UACC-62 melanoma 91.5% | LOX IMVI melanoma 72.2% | SK-MEL-28 melanoma 81.9%

CSc1nc2ccccc2cc1/C=C1/C=C(c2ccccc2)NC1=O
inactive: HCT-15 colon 41.3% | HT29 colon 38.9% | SNB-75 CNS 79.3% | SNB-19 CNS 80.1% | U251 CNS 78.8% | PC-3 prostate 70.4% | SK-MEL-5 melanoma 82.3% | UACC-62 melanoma 64% | LOX IMVI melanoma 74.4% | SK-MEL-28 melanoma 92.6%

COc1ccc(CN2c3ccccc3Sc3ccccc32)cc1F
active: HT29 colon -4.41%
inactive: HCT-15 colon 15.9% | SNB-75 CNS 45.1% | SNB-19 CNS 34.6% | U251 CNS 20.1% | PC-3 prostate 21.2% | SK-MEL-5 melanoma 22.3% | UACC-62 melanoma 28.5% | LOX IMVI melanoma 39.9% | SK-MEL-28 melanoma 56.8%
